In publication PMC13494018:
Values without a mark were called inactive. How the calls were made is not given here.

Target: CD276, Q5ZPR3
Sequence (Q5ZPR3 whole entry): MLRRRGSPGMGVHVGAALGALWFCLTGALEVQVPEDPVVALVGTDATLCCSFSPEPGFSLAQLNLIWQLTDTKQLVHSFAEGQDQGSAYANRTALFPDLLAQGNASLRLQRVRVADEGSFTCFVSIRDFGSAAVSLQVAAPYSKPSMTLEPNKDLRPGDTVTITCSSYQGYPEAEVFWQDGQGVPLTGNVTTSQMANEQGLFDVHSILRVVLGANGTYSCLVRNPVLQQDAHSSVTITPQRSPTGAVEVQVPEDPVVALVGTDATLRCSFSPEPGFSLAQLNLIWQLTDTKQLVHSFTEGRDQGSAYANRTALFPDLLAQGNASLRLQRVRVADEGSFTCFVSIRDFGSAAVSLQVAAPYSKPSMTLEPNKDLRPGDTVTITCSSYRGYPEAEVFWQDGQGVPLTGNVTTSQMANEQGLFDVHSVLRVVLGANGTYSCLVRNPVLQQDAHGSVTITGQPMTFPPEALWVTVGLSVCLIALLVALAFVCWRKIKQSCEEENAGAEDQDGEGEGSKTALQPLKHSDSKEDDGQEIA

Binder | binding in a display sort
design_621_7e0052dc-ae49-49a0-b99f-9f3ee649cc2f_1809_dldesign_0_cycle1_af2pred (protein) GAELVRRTIEASARTARRAVEEARERAKTPEEVEAAAESARRILQVAVDIGANYPEVAGEAEELAAEVGEEAERTLEEARKEY | not found
design_621_7e0052dc-ae49-49a0-b99f-9f3ee649cc2f_1478_dldesign_0_cycle1_af2pred (protein) AQALLDGVKRSSELAKEAEKYDPEAGKKILEVRTKGSAEASAVAVAGGTDAAVAAIAEKAAEEAKKLYEEAKKRAEERERE | not found
design_621_7e0052dc-ae49-49a0-b99f-9f3ee649cc2f_1226_dldesign_0_cycle1_af2pred (protein) MEAEEYLEKAKEAAEKAKEAAAKGDLAAANAYLGKAIEYAAKAQEVGTPEIAEKANAELARAVKAVQAVAAKVAAA | not found
design_621_7e0052dc-ae49-49a0-b99f-9f3ee649cc2f_1508_dldesign_0_cycle1_af2pred (protein) AKEEEEEAKKKAESVKKMVEVAKALAEYAKKSTDPQVAKIAANAAIGLANNAIEVGKKYPEAEPYAKEAEKVKEEAKKVIEEK | not found
design_621_7e0052dc-ae49-49a0-b99f-9f3ee649cc2f_1562_dldesign_0_cycle1_af2pred (protein) EEKKEEARERGEELVKEAEELAEKAAATSALAAMEAAEYALEVQQEIVELYSEAGDEEGLEEFSARVNKIVAYLQKAALEAQKAEA | not found
design_622_fcc41892-afde-4fb9-b6e8-b664fffd6a75_178_dldesign_0_cycle1_af2pred (protein) AAAAKAAAAAAAKAQTAEARALVEEAERLAETDPELAIEVARRAIALANRAALAAQRIGDAATAAEAMAVAERAAEVLTRAGRRARA | not found
design_621_7e0052dc-ae49-49a0-b99f-9f3ee649cc2f_1041_dldesign_0_cycle1_af2pred (protein) DPAAVAAAEDMWAIAQQTWAAFTANAATITPAQARQYAAVFATAAVAMEDAARRVSPELAVGYRARAAEMRARAAAARAAAAA | not found
design_621_7e0052dc-ae49-49a0-b99f-9f3ee649cc2f_1640_dldesign_0_cycle1_af2pred (protein) GKKEEADKLVEEGNKLFEEAEALAKEGKVAEGSSKLIEGIKLYAEAAKLYREVDPAKADELYATAHAKSAKVNKLLLAAAR | not found
design_621_7e0052dc-ae49-49a0-b99f-9f3ee649cc2f_741_dldesign_0_cycle1_af2pred (protein) MEELKKAAEAAEKLAEVTLAIAKQADPKLAEKAKKLKEEVKKVYEEGKKDPSTAKEKLKELEKLSKEITELAAEASKLAVAKAA | not found
design_621_7e0052dc-ae49-49a0-b99f-9f3ee649cc2f_2237_dldesign_0_cycle1_af2pred (protein) MREEINRRMVELSGRINALFPYAQQDPEVNALLGKALGDLLEAHATPDPEEAAELVERAEEYVEAAEARAAALAA | not found
design_622_fcc41892-afde-4fb9-b6e8-b664fffd6a75_254_dldesign_0_cycle1_af2pred (protein) VDPEAQAKAEAEKMLEETKKAAEESPELAAETLNKGMAEMVKLAQANPEANEIYMKYGIEAAKKASEYIKELQEKRA | not found
design_621_7e0052dc-ae49-49a0-b99f-9f3ee649cc2f_1011_dldesign_0_cycle1_af2pred (protein) DLEKKAKEHLEKAKKLAEKAAASNAAEASVYLSQAIEEASKAVELAKKAGPELYKKYSEEATKLVQRASKAVMAKAQAAA | not found
design_621_7e0052dc-ae49-49a0-b99f-9f3ee649cc2f_1278_dldesign_0_cycle1_af2pred (protein) AANAAEQAARLGKALASAAKNAIEAGNLESARKIAEVAVAAGEEAAELAVKYLEAEDPEAGKIFRELVEEEKARRAAEAA | not found
design_621_7e0052dc-ae49-49a0-b99f-9f3ee649cc2f_606_dldesign_0_cycle1_af2pred (protein) DVAEVLVRTAQAVARQAQAAAALSPEEALAVAQANQQTVAVLLAAAKAAGSAEAVAAAQQAQATVAAVIAAAQARLAA | binds (active)
design_622_fcc41892-afde-4fb9-b6e8-b664fffd6a75_169_dldesign_0_cycle1_af2pred (protein) AQRETIKNGILAMMRALALALDDPEKREEMIEALAGIAAQLPKEEGVRVIKEAAKEVAAKYPEKAEEILEAGERAVELAKKLS | not found
design_621_7e0052dc-ae49-49a0-b99f-9f3ee649cc2f_1898_dldesign_0_cycle1_af2pred (protein) ALAEAQRRAERLEREVEEAERRIEEHADDAERLEELAERLERLAHEALRLAATAPNEVAQRAVEIAERAARAAERARATAERLR | not found
design_622_fcc41892-afde-4fb9-b6e8-b664fffd6a75_7_dldesign_0_cycle1_af2pred (protein) NEHLKEAAKHLEKAIEADAETALQLAQEALSHLLAALREASPEVRPLVEEAISHVTQALVYLSEGGETVEKGREELKKALEHAEKAAA | not found
design_621_7e0052dc-ae49-49a0-b99f-9f3ee649cc2f_501_dldesign_0_cycle1_af2pred (protein) GAEQVAFQTIVAGARHAARLENEEAAKEIAKVYADIAANLSKETQQKVLEAAKKIAKETEAGKKNGEIVVKELEKALEA | not found
design_621_7e0052dc-ae49-49a0-b99f-9f3ee649cc2f_590_dldesign_0_cycle1_af2pred (protein) SERKESVDAGVKAAADIGKYQAKEIAKEDPEKGAAYLKEVEETYEKALASSPEEAFALTNAAFRANAKLAAAAAAKKAAAA | not found

Binder | binding in a display sort
design_621_7e0052dc-ae49-49a0-b99f-9f3ee649cc2f_1792_dldesign_0_cycle1_af2pred (protein) EEAARQALLEAVTKTAIDLIKKADEAAKTDPAQAELYAYQAASLIASVLHQDPEKGKEVLEIAKKSAFGELITKKTEEMLKKIDAA | not found
design_621_7e0052dc-ae49-49a0-b99f-9f3ee649cc2f_687_dldesign_0_cycle1_af2pred (protein) ALEEALERLKKQAEEAEKAGDKEAAKLAKKGAEQMEKAKTDPVAAMQALLAAAAEADKLAPKVGKVANRVAIEAIRGANAIFRAAQ | not found
design_621_7e0052dc-ae49-49a0-b99f-9f3ee649cc2f_2346_dldesign_0_cycle1_af2pred (protein) AEVAEIAKKTAEEVKKLIEAGAPAEEAAAVLNAGIAAVIKAAKAAGPASAADLGKAMDIFKETAELIVAYERERAAEAA | not found
design_621_7e0052dc-ae49-49a0-b99f-9f3ee649cc2f_452_dldesign_0_cycle1_af2pred (protein) EEDERRAEELRRRAEEMLEAAKRAASLPPAERARLLGEAARVVEEARELAERDPRYRPVYDLAVAAFNALATAVGRALAAAA | not found
design_621_7e0052dc-ae49-49a0-b99f-9f3ee649cc2f_896_dldesign_0_cycle1_af2pred (protein) SAAAAAAAAAKAVAAKTAEALVKQAEALIKEAEKSTKEEGLKLRKAAAENYKLAGTLYEQAGDTATAKKLKEEGEKVEKEAEEKA | not found
design_621_7e0052dc-ae49-49a0-b99f-9f3ee649cc2f_1985_dldesign_0_cycle1_af2pred (protein) MAEEAEKLKKEAEKEFEKLKAEAKKYAAANGAKGQLAYQAVVGTGRSALDSLEALADDPERAKKTVEQLLAVAKDLVKSAAA | not found
design_621_7e0052dc-ae49-49a0-b99f-9f3ee649cc2f_1427_dldesign_0_cycle1_af2pred (protein) AAAAAEAAALAQINALTATAVAAAKDPATQPVANAALGQASALAIAQHKVDPAAGAKASQALAAGVEATAAARAAAKAAAAAAAA | not found
design_622_fcc41892-afde-4fb9-b6e8-b664fffd6a75_256_dldesign_0_cycle1_af2pred (protein) SAAAVAAAAAAASARQASAALEEALATGTPEEVLRAAETALKMAEVLAWAGEQSPAAQAALDALRAKAEAARKAVAAA | not found
design_621_7e0052dc-ae49-49a0-b99f-9f3ee649cc2f_2349_dldesign_0_cycle1_af2pred (protein) GEQALQIARAAYVSAKNLLKDAEATENLEDAEKLAELAEAMAKQALEVAKAAAAQSAEAVEYAKKAKEYAEEAKKLVEEKKKA | not found
design_621_7e0052dc-ae49-49a0-b99f-9f3ee649cc2f_591_dldesign_0_cycle1_af2pred (protein) GEEEEKKKEVIEKRQEVLKLLAEAVRVGMEADPELASKAASESLELIAKADKYLKEGKYEEALAELEKAKEYVEKMLKEAKALLAAKL | not found
design_621_7e0052dc-ae49-49a0-b99f-9f3ee649cc2f_1483_dldesign_0_cycle1_af2pred (protein) AEAERLLAEARAAVAKGRAAGLAAAEAGLGAALEAARAMDAEARALAAAAEAAGHPEVAEEIRRAAGAAINEVLARASQVALAKAA | not found
design_621_7e0052dc-ae49-49a0-b99f-9f3ee649cc2f_624_dldesign_0_cycle1_af2pred (protein) AEAAKKKVEELLAKAKEEAKKALEDPANIEKYRAEMSKLIAEANRIGIASTPEVNTLAGSGIEEVLKLLDEAVKKAK | not found
design_621_7e0052dc-ae49-49a0-b99f-9f3ee649cc2f_449_dldesign_0_cycle1_af2pred (protein) SSNVEKAKELARNLTESAALDPASGALAGRALLAAARNAAAALTPEQSAALAAELRAAVAANQPADPEARALFEQAAAVLAA | not found
design_621_7e0052dc-ae49-49a0-b99f-9f3ee649cc2f_1261_dldesign_0_cycle1_af2pred (protein) AADSVALGQANAEAMLAVADPSQLPAAAAAIAAASPAVAERARRIGLRLAEAAGADVAAFRAAYDAAVAAAKA | not found
design_621_7e0052dc-ae49-49a0-b99f-9f3ee649cc2f_1174_dldesign_0_cycle1_af2pred (protein) AEKDEIVEKLLRAAGTATYVAYAFKDDAATKAKATATNQKAREAIQLLGTDFSPEAVALAKEAIEDAEKLKAELEAAQA | not found
design_622_fcc41892-afde-4fb9-b6e8-b664fffd6a75_148_dldesign_0_cycle1_af2pred (protein) GAAEEAAKVAAKGKALTDQAAAGDLETANALLGEALALLEEVARTGSPEAVAAAQAAVAALSKVVLAKAAA | not found
design_621_7e0052dc-ae49-49a0-b99f-9f3ee649cc2f_2499_dldesign_0_cycle1_af2pred (protein) AAAQQTFQNFLGYATLAAAYLATVDPAAAEELMALAAKARADPEKAKEYFAKAKELLTKHLDKLAAYSPEAGQAAQNAIDAANTLL | not found
design_621_7e0052dc-ae49-49a0-b99f-9f3ee649cc2f_505_dldesign_0_cycle1_af2pred (protein) AAAAAARAAALAVRDKYAAKAKEYAAEAEKYAPTDARVKELLDQGKAEAAKGDAALAAGDYAAAEGYYALAYAYYSAALNRALA | not found
design_621_7e0052dc-ae49-49a0-b99f-9f3ee649cc2f_2068_dldesign_0_cycle1_af2pred (protein) DETLKKAKEALKKAAKAAKKIGDEEIAKKVEEALKLLTPESAELALAMAEALLASLKTADGKENAAKIATALRSGVANVAAA | not found
